The values below come from PubChem BioAssay (NCATS).

Where “and” joins values, the source holds several entries; their conditions need not be identical. Identical values can stand only once. Results filed as inconclusive are left out. More than one record can exist for a structure, and the calls need not agree. Calls of active or inactive are those of the source. Unless noted, the call rests on the fitted dose curve; in most records, active means well fitted curve in the direction sought with a large enough effect; inconclusive means small, poorly fitted or top-dose-only effect, or another doubt; inactive means no such curve, though single readings can be large; an effect the other way counts as inactive or inconclusive.

Test [1] is described as follows: qHTS profiling for inhibitors of Plasmodium falciparum (3D7) proliferation (AID 743322; call rule not given here;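 further: infected erythrocytes exposed to compound for 72 h before lysis; 100% = DMSO vehicle wells and 0% = 0.29 µM artemisinin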). The following applies: P. falciparum 3D7 proliferation; at 28.7 µM (top of the series) unless noted. Put shortly:
(§1)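 Erythrocytes infected with P. falciparum (0.3% parasitemia, 2.5% hematocrit) incubated with compounds 72 h at 37 C, 5% CO2. Lysis with saponin/Triton buffer containing SYBR Green I, overnight at room temperature in the dark; DNA fluorescence (485/535 nm) normalised to 0.29 uM artemisinin and DMSO.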
For orientation: qHTS replaces the single test concentration by a dilution series.

Test [2] in a line: qHTS profiling for inhibitors of Plasmodium falciparum (DD2) proliferation (AID 743323; call rule not given here). The following applies: lower = more inhibition; at 28.7 µM (top of the series) unless noted. Put shortly: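 P. falciparum Dd2-infected erythrocytes (0.3% parasitemia, 2.5% hematocrit) exposed 72 h at 37 C, 5% CO2. Lysis with SYBR Green, overnight at room temperature, fluorescence 485/535 nm; normalized to 0.29 uM artemisinin and DMSO.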

Test [3] is described as follows: qHTS profiling for inhibitors of Plasmodium falciparum (HB3) proliferation (AID 743324).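 Further: 100% = DMSO vehicle wells and 0% = artemisinin-treated control wells.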 The following applies: Plasmodium falciparum HB3 blood-stage proliferation; at 28.7 µM (top of the series) unless noted. Put shortly: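 P. falciparum HB3 grown in erythrocytes (0.3% parasitemia, 2.5% hematocrit final) with compound for 72 h at 37 C, 5% CO2. Parasite DNA detected by SYBR Green after saponin/triton lysis overnight; normalized to 0.29 uM artemisinin and DMSO.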

The nature of test [4]: qHTS profiling of the MIPE4 collection as inhibitors of Plasmodium falciparum (3D7) proliferation (AID 743344; call rule not given here;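 further: scaled between DMSO vehicle wells and 0.29 µM artemisinin as full inhibition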). The note with it: P. falciparum 3D7 in erythrocytes, SYBR Green DNA fluorescence, 72 h; at 28.5 µM (top of the series) unless noted. Put shortly: as §1
The nature of test [5]: qHTS profiling of the MIPE4 collection as inhibitors of Plasmodium falciparum (DD2) proliferation (AID 743345; call rule not given here). The following applies: P. falciparum Dd2 in erythrocytes, SYBR Green DNA, 72 h; at 28.5 µM (top of the series) unless noted. Put shortly:
as §1

Test [6] is described as follows: qHTS profiling of the MIPE4 collection as inhibitors of Plasmodium falciparum (DD2) proliferation (Rep 2) (AID 743346; call rule not given here). The following applies: P. falciparum Dd2 in erythrocytes, SYBR Green DNA, 72 h; at 28.5 µM (top of the series) unless noted. Put shortly: as §1
Test [7] is described as follows: qHTS profiling of the MIPE4 collection as inhibitors of Plasmodium falciparum (HB3) proliferation (AID 743347; call rule not given here;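 further: plate controls were DMSO vehicle wells for no effect and artemisinin wells for full effect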). The following applies: P. falciparum HB3 in erythrocytes, SYBR Green DNA, 72 h; at 28.5 µM (top of the series) unless noted. Put shortly:
as §1

Test [8] is described as follows: High-throughput drug toxicity screening in the BPDCN cell line Gen2.2 (AID 1224824; call rule not given here;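 further: cells exposed to compounds for 48 h before reading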). The note with it: Gen2.2 BPDCN cells; at 45.8 µM (top of the series) unless noted. Put shortly:
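Seed 500 exponentially growing Gen2.2 cells/well; add compounds by pin tool; incubate 48 h, 37 °C, 5% CO2; add CellTiter-Glo, 15 min RT; read luminescence. % activity vs DMSO (100%) and bortezomib (0%).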

The nature of test [9]: High-throughput drug toxicity screening in the BPDCN cell line Cal-1 (AID 1224825; call rule not given here). The note with it: Cal-1 BPDCN cell viability, qHTS; at 45.8 µM (top of the series) unless noted. Put shortly:
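500 Cal-1 cells/well, RPMI + glutamine + 10% FBS (phenol red-free); cpd added by pin tool; 48 h, 37C, 5% CO2; CTG 15 min RT, lumi read. Normalised: DMSO 100%, bortezomib 9.2 uM 0%.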

A short description of test [10]: qHTS assay for measurement of the activity of small molecule inhibitors on Zika virus induced Caspase-3 activity in human iPSC derived neural progenitor cells (hNPCs) (AID 1224857). Further: nearly all actives have a fitted effect of over 65% in size. Further: potency means the concentration at half of the fitted maximal effect. The following applies: hNPCs ZIKV-induced caspase-3/7, Caspase-Glo luminescence, 6 h; series mostly up to 45.7 µM. Put shortly:
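After overnight (16–20 h) culture at 350 cells/well, hNPCs get compound, then ZIKV 2 FFU/cell one hour later. Six hours on, Caspase-Glo 3/7 is added and luminescence measured.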

Test [11] in a line: qHTS assay for measurement of the activity of small molecule inhibitors on Zika virus induced Caspase-3 activity in human astrocytoma cells (AID 1224859).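 Further: plate controls were ZIKV-infected untreated cells for no effect and uninfected cells for full effect.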 The note with it: SNB-19 ZIKV-induced caspase-3/7, luminescence, 6 h; series mostly up to 45.7 µM. Put shortly:
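Inhibition of Zika-induced caspase-3/7 activity: SNB-19 cells, 1 h compound pretreatment, ZIKV 2 FFU/cell for 6 h at 37 C, Caspase-Glo luminescence read-out.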

Test [12] is described as follows: qHTS Screen of the MIPE 4.0 Collection Against Ewings Sarcoma (RDES) (AID 1259252). Further: nearly all actives have a fitted effect of over 35% in size. Further: potency means the concentration at half of the fitted maximal effect. The note with it: RD-ES Ewing sarcoma viability, CellTiter-Glo, 48 h; series mostly up to 45.8 µM. Put shortly:
(§2)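 CellTiter-Glo luminescence after 48 h compound exposure (titration) gave viability; percent activity used DMSO-treated cells as no inhibition and medium-only wells as full inhibition. Cells grown in RPMI/5% FBS, dosed 4 h post-seeding.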

A short description of test [13]: qHTS Screen of the MIPE 4.0 Collection Against Ewings Sarcoma (TC71) (AID 1259253). Further: nearly all actives have a fitted effect of over 40% in size. Further: potency means the concentration at half of the fitted maximal effect. The following applies: TC71 Ewing sarcoma viability, CellTiter-Glo, 48 h; series mostly up to 45.8 µM. Put shortly: as §2
The nature of test [14]: qHTS Screen of the MIPE 4.0 Collection Against Ewings Sarcoma (EW8) (AID 1259255). Further: nearly all actives have a fitted effect of over 35% in size. Further: potency means the concentration at half of the fitted maximal effect.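 On viability: 100% = DMSO-treated cells and 0% = medium-only wells without cells.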 The note with it: EW8 Ewing sarcoma viability, CellTiter-Glo, 48 h; series mostly up to 45.8 µM. Put shortly: as §2
The nature of test [15]: qHTS Screen of the MIPE 4.0 Collection Against Ewings Sarcoma (TC32) (AID 1259256). Further: nearly all actives have a fitted effect of over 45% in size. Further: potency means the concentration at half of the fitted maximal effect. The following applies: TC32 Ewing sarcoma viability, CellTiter-Glo, 48 h; series mostly up to 45.8 µM. Put shortly: as §2
The nature of test [16]: qHTS assay to identify small molecule inhibitors of chordoma cells - UCH-1 (AID 1259355). Further: on the % scale 0 is the no-effect control and ±100 the full control effect; nearly all actives have a fitted effect of over 55% in size. The following applies: UCH-1 chordoma viability, CellTiter-Glo, 48 h, combination, with auranofin plus four topoisomerase inhibitors; series mostly up to 46.1 µM. Put shortly:
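Seed 800 cells per well; incubate overnight at 37 C, 5% CO2. Add test compounds (15 concentrations), then the auranofin–topoisomerase-agent combination. Incubate 48hr, add CellTiter-Glo, wait 30min, read luminescence.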

Take `C[C@]12CC[C@H](O)CC1=CC[C@@H]1[C@H]2CC[C@]2(C)C(c3cccnc3)=CC[C@H]12`: the remaining parasite growth % (stronger effect = lower value) in test [1] is -0.476%. Also, the activity, percent of control in [2] was found to be 1.24%. The remaining proliferation (% of control), lower = more inhibition in [3] came out at 24.9%. In test [4], this compound registered a parasite growth, % of DMSO control of 7.02% [at 9.64 µM]. In addition, the parasite growth remaining, % of DMSO control (lower = more inhibition) in [5] amounted to 10% [at 9.64 µM]. The compound also yielded a parasite growth, % of control (lower = inhibition) in test [6] of 24.8% [at 9.64 µM]. This compound came in with a growth, % of control in [7] of 9.4% [at 9.64 µM]. In addition, in test [8], the cell viability, % of control (lower = more cytotoxic) was determined as 60.5% [at 23.2 µM]. The compound further showed a viability (% of control) in test [9] of 98.4% [at 23.2 µM]. For the same compound, the Potency result in [10], in test [11], in test [12], in test [13] and in [14] was “inactive” each time.
Regarding `CC(C)(C)OC(=O)CN(Cc1ccc(Cl)cc1)Cc1ccc([N+](=O)[O-])s1`, in test [1], the remaining parasite growth % (stronger effect = lower value) stood at 2.82%. In [2], the activity, percent of control turned out to be 3.12%. In [3], the remaining proliferation (% of control), lower = more inhibition is -1.32%. The parasite growth, % of DMSO control in test [4] turned out to be 99.5%. In addition, in test [5], the parasite growth remaining, % of DMSO control (lower = more inhibition) was found to be 19.7%. The parasite growth, % of control (lower = inhibition) in [6] is 26.7%. This compound also gave a growth, % of control in test [7] of 51.3%. In addition, in [8], the cell viability, % of control (lower = more cytotoxic) turned out to be 18.4%. This compound had a viability (% of control) in test [9] of 30.5%. Further, the Potency in [10] was 10.5 µM (active); in test [13] it was 2.35 µM (active). The Potency result in [11] and in test [12] was “inactive” in each case.
On to `CC(C=CC1=C(C)CCCC1(C)C)=CC=CC(C)=CC(=O)O`, for which, in [4], the parasite growth, % of DMSO control was 76.8% and 52.8%. In addition, the parasite growth remaining, % of DMSO control (lower = more inhibition) in test [5] is 85.9% and 87.9%. Also, the parasite growth, % of control (lower = inhibition) in test [6] is 81.2% and 51.5%. Further, in test [7], the growth, % of control was 106% and 85.5%. Also, in test [8], the cell viability, % of control (lower = more cytotoxic) is 49.1% and 83.4%. Moreover, the viability (% of control) in [9] is 39.4% and 7.95%. For the same compound, the Potency entry in test [10] and in test [11] was “inactive” each time. Besides, the Potency in test [12] was 23.5 µM (active); in [14], 20.9 µM (active) and 9.35 µM (active); in test [15] it was 20.9 µM (active) and 3.72 µM (active).
Compound `Cc1cn[nH]c1` came in with a parasite growth, % of DMSO control in test [4] of 5.44%. Further, the parasite growth remaining, % of DMSO control (lower = more inhibition) in [5] was 10%. The compound further came in with a parasite growth, % of control (lower = inhibition) in [6] of 6.63%. This compound came in with a growth, % of control in test [7] of 8.35%. Besides, in test [8], the cell viability, % of control (lower = more cytotoxic) turned out to be 120%. In addition, in test [9], the viability (% of control) came out at 55.7%. Besides, the Potency entry in test [10], in test [11], in [15] and in [16] was “inactive” throughout. Moreover, the Potency was 0.0074 µM (active) in [12], 0.0469 µM (active) in test [13] and 59 nM (active) in [14].
For `CS(=O)(=O)c1ccc(C(=O)Nc2ccc(Cl)c(-c3ccccn3)c2)c(Cl)c1`, in test [1], the remaining parasite growth % (stronger effect = lower value) worked out at 105%. The activity, percent of control in test [2] is 101%. For the same compound, the remaining proliferation (% of control), lower = more inhibition in [3] was determined as 103%. In [4], this compound yielded a parasite growth, % of DMSO control of 66.9%. In addition, the parasite growth remaining, % of DMSO control (lower = more inhibition) in test [5] came to 93.4%. For the same compound, the parasite growth, % of control (lower = inhibition) in [6] was 97%. Further, the cell viability, % of control (lower = more cytotoxic) in test [8] stood at 312%. For the same compound, in [9], the viability (% of control) was 65.3%. In addition, the Potency result in [10], in test [11], in [12], in test [13], in test [14] and in [15] was “inactive” each time.
Compound `NNCCc1ccccc1` displayed a parasite growth, % of DMSO control in test [4] of 88.8%. Besides, in [5], the parasite growth remaining, % of DMSO control (lower = more inhibition) came to 24.6%. In addition, the parasite growth, % of control (lower = inhibition) in test [6] was found to be 79.6%. Also, the growth, % of control in test [7] turned out to be 96.6%. In test [8], the cell viability, % of control (lower = more cytotoxic) is 133%. This compound also returned a viability (% of control) in test [9] of 10.4%. For the same compound, the Potency entry is “inactive and 26.4 µM (active)” in [10]; 8.33 µM (active) in [12]; 20.9 µM (active) in test [13]; 9350 nM (active) in [14]; 11.8 µM (active) in test [15]. The Potency result in [11] and in [16] was “inactive” each time.
As for `Cc1cnc(NC(=O)C2=C(O)c3ccccc3S(=O)(=O)N2C)s1`, in test [4], the parasite growth, % of DMSO control was found to be 39%. Moreover, the parasite growth remaining, % of DMSO control (lower = more inhibition) in test [5] amounted to 86.7%. Besides, the parasite growth, % of control (lower = inhibition) in test [6] worked out at 61.9%. The same compound came in with a growth, % of control in test [7] of 78.1%. Besides, the cell viability, % of control (lower = more cytotoxic) in test [8] was found to be 60.9%. In addition, the viability (% of control) in test [9] was 96.3%. Besides, the Potency entry in test [10], in test [11], in test [12], in [13], in test [14] and in test [15] was “inactive” in each case. In [16], the Potency entry is “inactive”.
